Data from PubChem BioAssay (Tox21).
Inconclusive results are not listed. Activity calls are given as the source filed them. Unless noted, calls come from the whole dose curve; as a rule, active = well fitted curve in the direction sought with a large enough effect in the repeat runs; inconclusive = weak or mixed curves; inactive = no such curve, though single readings can be large; an effect the other way counts as inactive or inconclusive.

Columns and labels:
[1] = qHTS assay to identify small molecule agonists of the androgen receptor (AR) signaling pathway in the presence of an antagonist - cell viability counter screen (AID 1259379);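 note: MDA-kb2 human breast cancer cells carrying an MMTV luciferase reporter; series mostly up to about 92 µM; nearly all actives have a fitted effect of over 25% in size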
Outline: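 MDA-kb2 cells (MMTV-luciferase, AR/GR), 3,000/well, 5 h attachment, then 3.0 µM nilutamide (final) and compounds at 15 concentrations. Viability by CellTiter-Fluor fluorescence after 16 h at 37 °C, 0% CO2, in the reporter wells.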

[2] = qHTS assay to identify small molecule antagonists of the estrogen receptor beta (ER-beta) signaling pathway - cell viability counter screen (AID 1259382);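 note: HEK293T cells carrying ER-beta-UAS-bla reporter stimulated with estradiol; series mostly up to about 92 µM; nearly all actives have a fitted effect of over 55% in size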
Outline: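 ER-beta-UAS-bla HEK293T cells in 2% charcoal-stripped FBS medium, treated with compound plus 1 nM 17-beta-estradiol for 16 h at 37C. Viability read by CellTiter-Glo luminescence after 30 min at room temperature in the same wells.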

[3] = biological target: Estrogen receptor (Homo sapiens) (UniProt P03372); assay: qHTS assay to identify small molecule agonists of the estrogen receptor alpha (ER-alpha) signaling pathway in the presence of an antagonist (AID 1259383; calls by dose curve; note: nearly all actives have a fitted effect of over 15% in size; note: potency is the fitted concentration of half-maximal effect; for activation: top concentration of the series differs between compounds)
Outline: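 VM7Luc4E2 cells express endogenous full-length ER-alpha with an ERE-luciferase reporter and were hormone-deprived for 5 days. Compounds at 15 concentrations were added with 10.0nM ICI-182,780 for 22hr at 37C. Luminescence was read with ONE-Glo.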

[4] = qHTS assay to identify small molecule agonists or antagonists of the thyroid stimulating hormone receptor (TSHR) signaling pathway - wild type cell line counter screen (AID 1259384; calls by dose curve)
Outline: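 Wild-type HEK293 cells were plated 18 h at 37 C/5% CO2, pin-dosed with compound plus Ro20-1724 medium, held 30 min at room temperature, then given cAMP-d2 and anti-cAMP-cryptate; fluorescence was read after 1 h. Fifteen concentrations, triplicate.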

[5] = biological target: Thyrotropin receptor (Homo sapiens) (UniProt P16473); assay: qHTS assay to identify small molecule antagonists of the thyroid stimulating hormone receptor (TSHR) signaling pathway (AID 1259385; calls by dose curve; note: nearly all actives have a fitted effect of over 20% in size)
Outline: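 TSHR-HEK293 cells were plated and held 18 h at 37C/5% CO2, then given compound plus Ro20-1724 and stimulated with TSH at 1.5 ng/mL final. After 30 min at room temperature, cAMP was detected with cAMP-d2/anti-cAMP-cryptate (1 h) by fluorescence.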

[6] = qHTS assay to identify small molecule agonists of the estrogen receptor alpha (ER-alpha) signaling pathway in the presence of an antagonist - cell viability counter screen (AID 1259386);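 note: series mostly up to about 92 µM; cells exposed to compounds for 22 h at 37 °C before the viability read; nearly all actives have a fitted effect of over 30% in size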
Outline: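 Cell viability in VM7Luc4E2 cells (endogenous full-length ER-alpha) measured by CellTiter-Fluor fluorescence in the same wells as the luciferase screen. Cells pre-cultured 5 days in charcoal-stripped serum, then treated 22 h with compounds at 15 concentrations plus 10.0nM ICI-182,780.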

[7] = biological target: Progesterone receptor (Homo sapiens) (UniProt P06401); assay: qHTS assay to identify small molecule agonists of the progesterone receptor (PR) signaling pathway (AID 1346784; calls by dose curve; note: nearly all actives have a fitted effect of over 30% in size)
Outline: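 Using charcoal-stripped serum (2%) to limit endogenous steroids, PR-UAS-bla HEK 293T cells received compounds for 16 hr at 37C after 6 hr plating; beta-lactamase FRET fluorescence was recorded following 2 hr substrate loading at room temperature.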

[8] = biological target: Progesterone receptor (Homo sapiens) (UniProt P06401); assay: qHTS assay to identify small molecule antagonists of the progesterone receptor (PR) signaling pathway (AID 1346795; active = well fitted inhibition curve with a large enough effect in the signal ratio in the repeat runs, not every such curve was filed as active; the % refers to the signal ratio)
Outline: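 Inhibition of R5020-induced (1 nM final) beta-lactamase reporter signal in PR-UAS-bla HEK293T cells was scored by FRET fluorescence after overnight (16 hr) compound treatment.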

[9] = qHTS assay to identify small molecule antagonists of the progesterone receptor (PR) signaling pathway - cell viability counter screen (AID 1346798); note: series mostly up to about 92 µM; nearly all actives have a fitted effect of over 50% in size
Outline: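 ATP content as viability readout: CellTiter-Glo luminescence, 30 min room temperature, in PR-UAS-bla HEK293T cells after 16 hr compound/R5020 treatment at 37C and 5% CO2.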

[10] = qHTS assay to identify small molecule agonists of the progesterone receptor (PR) signaling pathway - cell viability counter screen (AID 1346799; calls by dose curve; note: nearly all actives have a fitted effect of over 45% in size)
Outline: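 Cytotoxicity in PR-bla HEK293T cells: 16 h compound, 37C; CellTiter-Glo added post-FRET read; luminescence after 30 min RT.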

[11] = qHTS assay to identify small molecule antagonists of the TGF-beta/Smad signaling pathway - cell viability counter screen (AID 1346824); note: nearly all actives have a fitted effect of over 50% in size
Outline: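 SBE-bla HEK 293T cells were plated overnight at 37 C, then given compounds in DMSO plus TGF-beta1 (added as 0.25 ng/mL solution) for 5 hr. After the bla read, CellTiter-Glo was added to the same wells and luminescence read after 30 min at room temperature.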

[12] = qHTS assay to identify small molecule agonists of the TGF-beta/Smad signaling pathway (AID 1346859; active = well fitted activation curve with a large enough effect in the signal ratio in the repeat runs, not every such curve was filed as active; the % refers to the signal ratio; note: series mostly up to about 77 µM)
Outline: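 Stable Smad binding element-beta-lactamase HEK 293T cells; 5 hr compound exposure at 37 C under 5% CO2; 2 hr room-temperature substrate step; fluorescence excited at 405 nm, collected at 460 nm and 530 nm.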

[13] = Human pregnane X receptor (PXR) small molecule agonists, qHTS cell viability counter screen (AID 1346977); note: nearly all actives have a fitted effect of over 50% in size
Outline: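 Readout is CellTiter-Fluor fluorescence from PXR-Luc HepG2 cells. Plated cells rested 5hr, then were treated with compounds for 24hr at 37C and 5% CO2, with reagent present during the last hour.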

[14] = qHTS assay to identify small molecule agonists of the TGF-beta/Smad signaling pathway - cell viability counter screen (AID 1346829); note: top concentration of the series differs between compounds; nearly all actives have a fitted effect of over 45% in size
Outline: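 CellTiter-Glo luminescence readout; SBE-bla HEK 293T cells, overnight plating, compound 5 hr at 37 C/5% CO2, then bla substrate 2 hr RT, then CellTiter-Glo 30 min RT.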

[15] = biological target: Thyrotropin-releasing hormone receptor (Homo sapiens) (UniProt P34981); assay: qHTS assay to identify small molecule agonists of the thyrotropin-releasing hormone receptor (TRHR) signaling pathway (AID 1346891; calls by dose curve; note: series mostly up to about 58 µM)
Outline: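 In 1536-format, 1500 TRHR-Hek293 cells per well grew 18 h, took up calcium dye for 2 h at 37 °C, received compound, and were read kinetically; 15-point titrations, triplicates.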

[16] = qHTS assay to identify small molecule agonists of the estrogen receptor beta (ER-beta) signaling pathway - cell viability counter screen (AID 1259380); note: nearly all actives have a fitted effect of over 30% in size
Outline: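 ER-beta-UAS-bla HEK293T cells in medium with 2% charcoal-stripped FBS, pre-incubated 6 hr, then treated 16 hr at 37C. Cytotoxicity read in the same wells by CellTiter-Glo luminescence after 30 min at room temperature.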

[17] = biological target: Thyrotropin-releasing hormone receptor (Homo sapiens) (UniProt P34981); assay: qHTS assay to identify small molecule antagonists of the thyrotropin-releasing hormone receptor (TRHR) signaling pathway (AID 1346877; active = well fitted inhibition curve with a large enough effect in the repeat runs, not every such curve was filed as active; note: series mostly up to about 51 µM)
Outline: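 TRHR-expressing HEK293 cells loaded with calcium dye for 2 h at 37 C; compounds pre-incubated 5 min at room temperature before TRH challenge at 1 nM final. Intracellular calcium fluorescence read kinetically for 3 min; 15 concentrations in triplicate.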

Measured: Potency

Thyrotropin receptor (Homo sapiens), sequence (P16473 whole entry, looked up): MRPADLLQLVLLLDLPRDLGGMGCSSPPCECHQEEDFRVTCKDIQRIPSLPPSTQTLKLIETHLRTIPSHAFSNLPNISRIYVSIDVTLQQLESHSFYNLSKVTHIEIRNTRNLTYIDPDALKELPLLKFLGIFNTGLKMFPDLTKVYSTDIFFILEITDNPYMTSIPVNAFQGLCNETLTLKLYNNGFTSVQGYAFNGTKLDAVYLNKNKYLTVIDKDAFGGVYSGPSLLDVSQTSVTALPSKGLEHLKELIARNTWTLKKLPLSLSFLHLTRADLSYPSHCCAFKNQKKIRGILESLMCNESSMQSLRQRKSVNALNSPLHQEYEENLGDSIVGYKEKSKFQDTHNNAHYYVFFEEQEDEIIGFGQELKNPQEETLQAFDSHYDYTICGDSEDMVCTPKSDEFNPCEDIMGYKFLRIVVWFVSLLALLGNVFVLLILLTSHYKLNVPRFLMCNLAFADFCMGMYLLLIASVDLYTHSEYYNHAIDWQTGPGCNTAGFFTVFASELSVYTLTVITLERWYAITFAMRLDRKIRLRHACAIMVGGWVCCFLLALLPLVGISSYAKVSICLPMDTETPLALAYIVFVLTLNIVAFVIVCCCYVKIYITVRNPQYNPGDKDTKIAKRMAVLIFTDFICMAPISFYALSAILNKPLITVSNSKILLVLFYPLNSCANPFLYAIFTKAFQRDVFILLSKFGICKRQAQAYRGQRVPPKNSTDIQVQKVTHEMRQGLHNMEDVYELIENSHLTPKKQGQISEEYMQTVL
Estrogen receptor (Homo sapiens), sequence (P03372 whole entry, looked up): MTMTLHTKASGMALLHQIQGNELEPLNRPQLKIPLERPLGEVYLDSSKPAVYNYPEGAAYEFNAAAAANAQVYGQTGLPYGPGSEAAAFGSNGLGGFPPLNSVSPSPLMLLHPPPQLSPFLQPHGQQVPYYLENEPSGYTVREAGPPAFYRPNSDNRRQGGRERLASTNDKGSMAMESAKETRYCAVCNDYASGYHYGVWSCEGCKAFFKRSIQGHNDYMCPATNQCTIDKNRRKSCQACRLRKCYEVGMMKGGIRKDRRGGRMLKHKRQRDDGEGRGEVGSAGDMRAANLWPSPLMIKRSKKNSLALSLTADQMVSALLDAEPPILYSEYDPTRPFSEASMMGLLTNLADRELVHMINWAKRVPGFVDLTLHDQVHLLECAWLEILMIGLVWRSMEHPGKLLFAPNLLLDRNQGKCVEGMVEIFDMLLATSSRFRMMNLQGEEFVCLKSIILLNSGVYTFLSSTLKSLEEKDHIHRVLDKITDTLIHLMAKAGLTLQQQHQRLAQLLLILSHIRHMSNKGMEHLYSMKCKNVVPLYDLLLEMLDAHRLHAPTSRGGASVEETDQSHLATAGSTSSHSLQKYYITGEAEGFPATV
Thyrotropin-releasing hormone receptor (Homo sapiens), sequence (P34981 whole entry, looked up): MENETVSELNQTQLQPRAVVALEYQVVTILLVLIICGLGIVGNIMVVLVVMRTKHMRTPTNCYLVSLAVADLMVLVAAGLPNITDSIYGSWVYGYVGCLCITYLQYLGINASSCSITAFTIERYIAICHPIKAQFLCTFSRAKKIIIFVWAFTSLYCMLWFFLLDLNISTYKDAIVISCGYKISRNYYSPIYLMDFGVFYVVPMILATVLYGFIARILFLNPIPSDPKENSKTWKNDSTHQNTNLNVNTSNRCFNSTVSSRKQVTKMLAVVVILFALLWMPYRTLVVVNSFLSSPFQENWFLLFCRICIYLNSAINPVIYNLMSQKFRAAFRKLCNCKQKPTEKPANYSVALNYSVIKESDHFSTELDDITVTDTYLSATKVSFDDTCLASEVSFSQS
Progesterone receptor (Homo sapiens), sequence (P06401 whole entry, looked up): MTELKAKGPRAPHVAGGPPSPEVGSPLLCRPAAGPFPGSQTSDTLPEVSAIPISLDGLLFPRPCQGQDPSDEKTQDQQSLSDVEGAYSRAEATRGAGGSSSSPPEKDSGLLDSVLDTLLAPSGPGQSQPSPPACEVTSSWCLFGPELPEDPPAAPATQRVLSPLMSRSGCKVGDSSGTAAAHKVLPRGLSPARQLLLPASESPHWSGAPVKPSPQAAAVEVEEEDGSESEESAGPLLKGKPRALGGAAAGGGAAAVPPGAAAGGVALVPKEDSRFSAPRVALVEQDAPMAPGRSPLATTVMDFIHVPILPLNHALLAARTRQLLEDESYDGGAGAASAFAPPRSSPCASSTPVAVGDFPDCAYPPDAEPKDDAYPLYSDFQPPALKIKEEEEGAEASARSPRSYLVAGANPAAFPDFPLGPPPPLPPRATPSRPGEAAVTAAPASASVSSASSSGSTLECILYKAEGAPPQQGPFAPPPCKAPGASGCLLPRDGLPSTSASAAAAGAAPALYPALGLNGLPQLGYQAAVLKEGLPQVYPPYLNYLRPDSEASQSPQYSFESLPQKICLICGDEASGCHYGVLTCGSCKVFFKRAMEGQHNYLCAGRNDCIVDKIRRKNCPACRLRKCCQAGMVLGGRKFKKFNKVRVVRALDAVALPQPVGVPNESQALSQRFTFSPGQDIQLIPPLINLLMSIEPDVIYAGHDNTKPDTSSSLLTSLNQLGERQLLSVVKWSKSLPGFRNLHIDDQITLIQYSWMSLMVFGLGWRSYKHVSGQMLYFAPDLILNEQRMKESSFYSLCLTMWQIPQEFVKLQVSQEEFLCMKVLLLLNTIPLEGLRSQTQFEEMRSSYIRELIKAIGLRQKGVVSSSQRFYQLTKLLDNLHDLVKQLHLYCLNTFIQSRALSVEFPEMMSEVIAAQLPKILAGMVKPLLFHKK

Cc1ccc(Cl)c(O)c1
not listed: [14] | [15] | [16] | [17]
inactive: all other assays above

C[C@]12C=CC(=O)C=C1CC[C@@H]1[C@@H]2CC[C@@]2(C)[C@H]1CC[C@]2(C)O
active: [3] 2.98 µM
not listed: [7] | [9] | [10] | [16] | [17]
inactive: all other assays above

O=P(O)(O)c1ccccc1
not listed: [1] | [7]
inactive: all other assays above

COC(=O)[C@@H](N)CCCN/C(N)=N/[N+](=O)[O-]
not listed: [3] | [9] | [12] | [15]
inactive: all other assays above

CCOC(=O)NC(C)(C)Cc1ccc(Cl)cc1
not listed: [1] | [5] | [11] | [15] | [17]
inactive: all other assays above

CC1=C2[C@H]3OC(=O)[C@@H](C)[C@@H]3CC[C@@]2(C)C=CC1=O
not listed: [3] | [4] | [5] | [16]
inactive: all other assays above

C#CCOC(=O)/C=C(C)/C=C/CC(C)CCCC(C)C (stereo not given)
not listed: [2] | [7] | [12] | [14]
inactive: all other assays above

CCCOc1nn(C(=O)NS(=O)(=O)c2ccccc2C(=O)OC)c(=O)n1C
not listed: [3] | [4] | [11] | [13] | [15] | [17]
inactive: all other assays above

CC(Cl)(Cl)Cl
not listed: [3] | [4] | [14] | [16]
inactive: all other assays above

Cc1cccc2sc3nncn3c12
not listed: [1] | [9] | [12]
inactive: all other assays above

O=C(O)C(Br)(Br)Br
not listed: [1]
inactive: all other assays above

Clc1ccc(C(Cl)(Cl)Cl)cn1
not listed: [4] | [9] | [10] | [11] | [16]
inactive: all other assays above

O=c1[nH]c2ccccc2n1C1CCNCC1
not listed: [1] | [9] | [17]
inactive: all other assays above

[O-][Br+2]([O-])O
not listed: [1] | [7] | [13]
inactive: all other assays above
